Screens from PubChem.
Compounds with a hit are over-represented: about 2.1% of the library has one in this group of screens.
PrP UTR inh: inhibition of PrP 5' UTR reporter expression; cell-based PrP 5' UTR mRNA reporter, plate reader; inhibition, % (no concentration beside the values); 340,000 tested, 0.35% active; in the data active = inhibition above about 52%; also: 0 = median of the neutral control wells
PrPC surface inh: inhibitors of human cell surface prion protein PrPC, primary screen, cell-based, TR-FRET; TR-FRET read-out; inhibition, % at 13.8 µM; 370,000 tested, 0.43% active; in the data active = inhibition above about 24%; also: 0% = median of the test wells and 100% = reference compound wells
ugtP null kill: growth inhibition of ugtP-null S. aureus, primary screen, RN4220 ugtP deletion, OD600; 330,000 tested, 0.54% active; AID 1259309, 2017; 16 h; growth inhibition, % (no concentration beside the values); in the data active = growth inhibition above about 68%;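 also: plate controls were untreated wells for no effect and antibiotic for full effect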
CCHF vOTU inh: CCHFV vOTU protease inhibitors, primary screen, biochemical, Pep-AMC substrate, fluorescence; Crimean-Congo hemorrhagic fever virus L polyprotein viral ovarian tumor (vOTU) protease …; inhibition, % at 11.5 µM; 370,000 tested, 0.55% active; AID 651958, 2012; in the data active = inhibition above about 30%; also: 0% = vehicle wells with enzyme and 100% = no enzyme wells
RN4220 kill: growth inhibition of S. aureus RN4220, primary screen, OD600 | 16 h | inhibition, % (test concentration not listed) | 330,000 tested, 0.33% active | AID 1259311, 2017; in the data active = inhibition above about 85%;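 also: plate controls were untreated cells for no effect and reference antibiotic for full effect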
PfHsp40 yeast: rescue of yeast from PfHsp40 toxicity, primary screen, S. cerevisiae, ATP luminescence; growth rescue, % at 12.5 µM; S. cerevisiae expressing PfHsp40, growth rescue; AID 504582, 2011; 340,000 tested, 0.68% active; in the data active = growth rescue above about 28%, passing the limit was not always enough; inconclusive = no clear call, values can overlap the other calls;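 also: yeast W303a lacking pdr1 and pdr3 grown in galactose medium; growth measured after three days at 30 °C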
* = called active by the depositor; u = inconclusive; x = no result shown.

SMILES	PrP UTR inh	PrPC surface inh	ugtP null kill	CCHF vOTU inh	RN4220 kill	PfHsp40 yeast
O=C1c2ccccc2-c2nnc(-c3ccc(O)cc3)cc21	-92	-7	-1	-7	12	0
N#CC(C#N)=c1ccc2c(c1)N1C3=C(CCCC3)CC3CCCCC31N=2 (stereo unspecified)	-3	-6	92*	7	91*	1
c1ccc(-c2nnc(-c3ccco3)o2)cc1	-56	-4	3	7	7	-1
O=C(NN=Cc1c[nH]c2ccccc12)c1ccc(O)cc1	x	x	1	x	-1	x
COc1cc(OC)c(OC)cc1C=Nn1c(C)nnc1C	x	x	-11	x	-7	x
COC(=O)C1=C(c2cccc(NC(C)=O)c2)CC2CCC1N2C (stereo unspecified)	x	x	-6	x	3	x
Cc1c(C(=O)Nc2ccc(S(=O)(=O)Nc3ncccn3)cc2)oc2ccc(Cl)cc12	4	-1	-7	-3	0	1
COC(=O)c1ccc(COc2ccccc2C=NO)o1	x	x	-3	x	7	x
O=C(CCCC(=O)Nc1cccc(Br)c1)NN=Cc1cc([N+](=O)[O-])ccc1O	x	x	79	x	88*	x
COc1cc(NS(=O)(=O)c2ccc(Nc3nc(-c4ccccn4)cs3)cc2)nc(OC)n1	-21	-6	90*	-2	-3	1
Cc1ccc(CCNc2ncnc(Cl)c2N)cc1	-51	7	5	8	0	733*
CC1Oc2ccccc2N(Cc2ccccc2Cl)C1=O (stereo unspecified)	-6	x	16	x	6	-1
O=C1OC(CN(Cc2ccccc2)Cc2ccccc2)CN1N=Cc1ccc([N+](=O)[O-])o1 (stereo unspecified)	0	1	100*	29	80	-2
COC(=O)Nc1ccc(S(=O)(=O)N2CCC(C)CC2)cc1	-17	-2	-2	-9	9	0
O=Nc1c(O)c2ccccc2c2ccccc12	-65	-23	99*	0	100*	24
O=C(Cc1cc(=O)[nH][nH]1)NN=C/C(Cl)=C/c1ccccc1	x	x	-9	x	-1	x
Oc1ccc(C=NNC(=S)N2CCOCC2)cc1	x	x	5	x	3	x
Cc1cc(C)nc(NN=Cc2c(CO)cnc(C)c2O)n1	x	x	-4	x	1	x
CCc1nc2ccccc2c(=O)n1NC(=O)c1c(O)c2ccccc2n(CC)c1=O	3	4	30	11	14	181*
CCCC(CN1CCCC1CN1C(N)=NCC1Cc1ccccc1)N1CC(C(C)CC)N(CCc2ccc(Cl)c(Cl)c2)C1=N (stereo unspecified)	x	x	100*	x	101*	x
CCOC(=O)Cn1nc(-c2ccccc2)c2ccccc2c1=O	-22	5	5	-2	5	-1
COc1ccc(CNC(=O)CN2C(=O)CC(c3ccccc3)=Nc3ccccc32)cc1	-66	-3	5	-4	0	0
O=C(CNC(=O)c1ccccn1)NN=Cc1ccccc1	x	x	-4	x	-4	x
COc1cc(C=NNC(=O)c2ccncc2)ccc1OC(=O)c1ccccc1Cl	x	x	-3	x	5	x
CC(=O)Oc1c(/C=C(\C#N)C(N)=O)[nH]c2ccccc12	-24	-14	87*	14	96*	0
SMILES	PrP UTR inh	PrPC surface inh	ugtP null kill	CCHF vOTU inh	RN4220 kill	PfHsp40 yeast
COc1cccc(C=Nn2cncn2)c1OCC#N	x	x	14	x	2	x
CCCCCc1ccc(OCCOCCn2c[n+](C)c3ccccc32)c(CCCCC)c1	-25	x	101*	x	100*	55*
CN1CCC(Oc2ccc(Sc3ccccc3)cc2)CC1	-38	-2	94*	-14	-1	0
C/C(=N\Nc1nc2ccccc2nc1C)c1ccccc1O	-14	3	x	4	x	2
Cc1[nH]n(-c2ccccc2)c(=O)c1N=Nc1nccs1	7	-14	44	5	66	36*
COc1ccc(-c2nnc(NC(=O)c3ccc(S(=O)(=O)N4CCc5ccccc5C4)cc3)o2)cc1	31	x	99*	x	-3	1
S=C(NN=Cc1ccccc1Cl)Nc1ccccc1	x	x	91*	x	-3	x
CCSc1nc(-c2ccccc2)nc2c1CCCC2	-59	-2	88*	3	4	-2
Cc1cccc(NC(=O)CCC(=O)NN=Cc2ccc(O)cc2O)c1	x	x	3	x	2	x
Cc1ccc(-n2nnnc2SCC(=O)N2CCc3ccccc3C2)c(C)c1	x	6	12	6	-2	71*
Cc1ccc(CN2CCC(CNC(=O)Nc3ccccc3F)CC2)cc1	-1	-6	13	4	1	55*
COc1c(O)c(=O)n2c3ccccc3c3ccnc1c32	-9	-16	0	13	2	66*
O=C(CSc1ccccc1)NC(=O)NCc1ccccc1	-7	2	4	8	2	84*
CC(=O)NCCc1c(C)n(Cc2ccccc2)c2ccccc12	-20	10	0	2	2	64*
N=c1c2c(-c3ccccc3)c(-c3ccccc3)n(Cc3ccccc3)c2ncn1CCO	-14	-13	91*	4	-3	1
Cc1ccc(C(=O)Nc2cccc([N+](=O)[O-])c2)cc1S(=O)(=O)Nc1cccc(C(=O)O)c1	-13	-9	94*	1	27	0
CCOC(=O)c1cc(OC(=O)c2ccccc2)n(-c2ccccc2)n1	-10	0	5	6	3	112*
ON=Cc1ccc2ccccc2n1	x	x	6	x	3	x
CC(=O)c1ccc(NC=CC(=O)c2ccc(C)cc2)cc1	x	x	-2	x	5	x
CCOC(=O)C1=NN(c2ccccc2)C(=O)C1	-67	-3	4	11	6	113*
O=c1c(Br)ccc(Br)cc1Br	-18	88*	50	9	20	77*
COC(=O)C1=C(c2ccccc2OCc2ccccc2)CC2CCC1N2C(=O)NCc1ccc(OC)c(OC)c1 (stereo unspecified)	x	x	-7	x	-1	x
O=[N+]([O-])c1ccc(O)c(-c2nc(-c3ccccc3)c(-c3cccs3)[nH]2)c1	-3	1	85*	3	87*	0
O=C(O)c1cccc2c1Cc1cc([N+](=O)[O-])ccc1-2	-20	-16	28	10	8	118*
